Rab9 promoter act: Rab9 promoter activation; Huh7 Rab9 promoter-luciferase reporter, luminescence, 24 h; hit rate 2.8% among 320,000; Potency, µM (top dose mostly 9.22 µM), most hits filed as activators; note: nearly all actives have a fitted effect of over 60% in size
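Luminescence read-out: Huh7 cells stably expressing Rab9-luciferase, treated 24 h with compound at 37 °C, then lysed with luciferase reagent for 10 min at ambient before reading.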
Luc counter: blocks Kinase-Glo luciferase, a counter-screen artifact; Potency, µM (titrated, usually from 38.3 µM), actives largely listed as inhibitors; AID 1379; Kinase-Glo luciferase, ATP luminescence, 8 min; hit rate 0.28% among 200,000; note: nearly all actives have a fitted effect of over 60% in size
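Light output from Kinase-Glo luciferase with luciferin and 10 uM ATP in 50 mM imidazole pH 7.2, KCl, MgCl2, Tween 20, BSA; compound pin-delivered, 8-min ambient incubation, then luminescence read.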
NPC1 prom act: activates the NPC1 promoter; Huh7 NPC1 promoter luciferase reporter, 24 h; AID 485313; hit rate 2.4% among 320,000; Potency, µM (titrated, usually from 9.22 µM), usual class: activators; note: nearly all actives have a fitted effect of over 60% in size
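Cells: Huh7 expressing luciferase under the NPC1 promoter, 1500/well. Seeded 2 h, compound added, incubated 24 h at 37 °C. Luciferase reagent, 10 min ambient, then luminescence.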
ELG1 genotoxic: inducers of genotoxicity in HEK293T ELG1-luciferase cells. AID 504466. hit rate 1.3% among 330,000. Potency, µM (highest dose often 46 µM), usual class: activators. HEK293T ELG1-luciferase reporter, luminescence, 16 h; note: nearly all actives have a fitted effect of over 60% in size
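Cells (2,000/well) expressing the ELG1-luciferase fusion are dosed by pin tool and kept 16 hr at 37 °C, 5% CO2. Signal comes from ONE-Glo luciferase reagent after 30 min at room temperature.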
FLuc modulator: counter-screen for miR-21 project: firefly luciferase inhibitors or activators; P08659; purified FLuc, Km substrates, luminescence inhibition; Potency, µM (series often up to 57.5 µM), hits mostly inhibitors; hit rate 6.9% among 360,000; AID 588342; note: nearly all actives have a fitted effect of over 55% in size
Target sequence (P08659 whole entry, looked up): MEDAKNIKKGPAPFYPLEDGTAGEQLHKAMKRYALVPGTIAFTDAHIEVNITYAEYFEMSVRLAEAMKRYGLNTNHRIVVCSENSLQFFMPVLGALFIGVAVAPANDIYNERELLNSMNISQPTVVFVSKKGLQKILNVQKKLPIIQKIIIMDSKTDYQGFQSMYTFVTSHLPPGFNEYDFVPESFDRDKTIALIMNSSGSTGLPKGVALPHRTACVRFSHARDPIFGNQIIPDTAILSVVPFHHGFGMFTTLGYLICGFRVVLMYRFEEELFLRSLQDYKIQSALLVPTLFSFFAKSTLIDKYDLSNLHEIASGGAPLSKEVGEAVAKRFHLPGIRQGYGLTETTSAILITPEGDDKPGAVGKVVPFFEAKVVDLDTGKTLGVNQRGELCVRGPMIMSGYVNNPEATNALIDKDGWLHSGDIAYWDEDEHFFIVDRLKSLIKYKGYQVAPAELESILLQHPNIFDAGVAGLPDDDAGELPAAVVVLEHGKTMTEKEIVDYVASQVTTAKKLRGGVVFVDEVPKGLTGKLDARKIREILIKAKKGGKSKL
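Purified P. pyralis luciferase (10nM final) with 10uM D-luciferin and 10uM ATP (Km levels) in 50mM Tris acetate pH 7.5, 10mM Mg acetate, 0.01% Tween-20, 0.05% BSA; qHTS 6-point titration, ~60 µM downward; luminescence read.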
SMN2 splice up: enhancers of SMN2 splice variant expression; HEK293 SMN2-luciferase splicing reporter, luminescence, 30-36 h; Potency, µM (doses to about 46.1 µM), hits mostly activators; hit rate 2.8% among 210,000; AID 1458; note: nearly all actives have a fitted effect of over 55% in size
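HEK293 cells carry an SMN2 minigene-luciferase reporter in which exon 7 inclusion puts luciferase in frame. Cells were seeded at 2000 cells/well, attached for 10-12 hours, then exposed to compounds for 30-36 hours at 37C before ONE-Glo luminescence.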
Large screens that a line does not name were inactive. This is a sample that favours compounds with a hit; in the whole collection about 7.5% have one here. Calls come from the whole dose curve; as a rule, active = well fitted curve in the direction sought with a large enough effect; inconclusive = small, poorly fitted or top-dose-only effect, or another doubt; inactive = no such curve, though single readings can be large; an effect the other way counts as inactive or inconclusive.

Cc1ccnc(NC(=O)CNC(=O)c2ccc(Br)o2)c1	ELG1 genotoxic 16µM, FLuc modulator inconclusive (no result: Luc counter, SMN2 splice up)
CCOC(=O)Cn1c(S(=O)(=O)Cc2ccc(F)cc2)nc(-c2ccccc2)c1-c1ccccc1	SMN2 splice up 7.1µM
CN(C)c1ccc(N=Nc2ccc(S(=O)(=O)O)cc2)c2ccccc12	FLuc modulator 17µM
COc1cccc(C(=O)Nc2cc(NC(=O)c3cccs3)ccc2C)c1OC	FLuc modulator 21.3µM (no result: Luc counter, SMN2 splice up)
CCc1nc2cc(Cl)c(Cl)cc2nc1CC	none (no result: Luc counter, SMN2 splice up)
Cc1ccc(Nc2cccccc2=O)cc1	Rab9 promoter act 3.5µM, NPC1 prom act inconclusive, ELG1 genotoxic inconclusive, FLuc modulator 15µM (no result: Luc counter, SMN2 splice up)
COc1ccc(C(CNC(=O)c2ccc(-c3nc4ccccc4s3)o2)N2CCCC2)cc1 (stereo not drawn)	FLuc modulator 19µM (no result: Luc counter, SMN2 splice up)
O=C(Nc1ccccc1C(=O)NCC1CCCO1)c1ccccc1 (stereo not drawn)	none
CCOCCCNC(=O)c1cc2c(s1)-c1ccccc1SC2	FLuc modulator 16.9µM (no result: Luc counter, SMN2 splice up)
O=[N+]([O-])c1cccc(/C=N/Nc2nnc(-c3ccccc3)c(-c3ccccc3)n2)c1	none
COc1ccc(N2CCN(C(c3cccs3)C(C)NS(C)(=O)=O)CC2)cc1 (stereo not drawn)	none
Cn1c(=NC(=O)c2cccc([N+](=O)[O-])c2)sc2ccccc21	Rab9 promoter act 2.8µM, NPC1 prom act inconclusive, ELG1 genotoxic 0.82µM, FLuc modulator 0.34µM, SMN2 splice up 1.6µM
COc1ccc(-c2cc(C(=O)N3CCCCC3)c3ccccc3n2)cc1	FLuc modulator 5.4µM (no result: Luc counter, SMN2 splice up)
Fc1ccc(N2CCN(C3=Nc4cccc5cccc3c45)CC2)cc1	FLuc modulator 15.1µM
CN(C(=O)c1cc(-c2ccccc2O)on1)c1ccccc1	FLuc modulator inconclusive (no result: Rab9 promoter act, Luc counter, NPC1 prom act, ELG1 genotoxic)
Cc1noc(C)c1C(=O)N1CCC2(CC1)CN(Cc1cc(C(F)(F)F)cc(C(F)(F)F)c1)C2	none (no result: Rab9 promoter act, NPC1 prom act, ELG1 genotoxic, FLuc modulator)
CCOC(=O)C1CCN(C(=O)c2cc3cc4ccc(OC)cc4nc3o2)CC1	Rab9 promoter act 0.89µM, NPC1 prom act 0.63µM, ELG1 genotoxic inconclusive, FLuc modulator inconclusive (no result: Luc counter, SMN2 splice up)
C=CCn1c(NCc2c[nH]c3ccccc23)nc2ccccc21	FLuc modulator 23.9µM
Cc1cccc2nc(C(F)(F)F)nc(=O)n12	none
Cc1ccc(C(=O)Nc2nnc(CC(=O)N/N=C/c3ccncc3)s2)cc1	FLuc modulator inconclusive
CC(=O)c1cccc(NC(=O)c2ccccc2N(Cc2ccccc2)S(C)(=O)=O)c1	none (no result: Luc counter, SMN2 splice up)
CC(=O)Nc1nc(COc2ccccc2)cs1	Rab9 promoter act inconclusive, NPC1 prom act 3.16µM, ELG1 genotoxic 10.3µM, FLuc modulator inconclusive, SMN2 splice up 17.8µM
O=C(O)c1cccc(Cn2c(Cl)c(/C=N/Nc3ccccc3)sc2=O)c1	FLuc modulator 26.9µM
COc1ccccc1N1CCN(/N=C/C(Cl)=C/c2ccccc2)CC1	Rab9 promoter act 3.2µM, NPC1 prom act 2.5µM, FLuc modulator 5.4µM (no result: Luc counter, SMN2 splice up)
CCc1nn(CC(=O)NCC(C)c2ccccc2)c(=O)c2cc3c(OC)cccc3n12 (stereo not drawn)	none (no result: Rab9 promoter act, Luc counter, NPC1 prom act, ELG1 genotoxic)
O=C(Nc1ccc2ccccc2c1)c1ccc(Br)o1	Rab9 promoter act 3.55µM, NPC1 prom act 3.55µM, ELG1 genotoxic inconclusive, FLuc modulator 5.36µM (no result: Luc counter, SMN2 splice up)
COc1ccc(-c2nc3sc(CCNC(=O)c4ccc(C(C)(C)C)cc4)c(C)n3n2)cc1	FLuc modulator 4.8µM (no result: Rab9 promoter act, Luc counter, NPC1 prom act, ELG1 genotoxic, SMN2 splice up)
Cc1ccc(C(=O)N=c2sccn2C)cc1C	none (no result: Luc counter, SMN2 splice up)
O=C(O)CCC(=O)N1CCN(c2nc3ccccc3s2)CC1	none
CCNc1nc(NC(C)CC)nc(Oc2ccc(OCC)nn2)n1 (stereo not drawn)	ELG1 genotoxic inconclusive, SMN2 splice up 5.62µM

Compound activity (PubChem)
